Holding throughout (assay): NCI-60 one-dose screen, 48 h (100 = growth as untreated, 0 = no growth, -100 = all killed)
Holding throughout (conditions): 10 µM unless noted

For experiment [1], the system named is HCT-15 colon.
The subject of experiment [2] is HT29 colon.
For experiment [3], the system named is SNB-75 CNS.
The test system of experiment [4] is SNB-19 CNS.
Experiment [5] concerns U251 CNS.
For experiment [6], the system named is PC-3 prostate.
For experiment [7], the system named is SK-MEL-5 melanoma.
Experiment [8] has as its system UACC-62 melanoma.
In experiment [9] the test system is SK-MEL-28 melanoma.
In experiment [10] the test system is SK-MEL-2 melanoma.
Experiment [11] relates to EKVX NSCLC.
For experiment [12], the system named is SN12C renal.
Experiment [13] concerns UO-31 renal.
The test system of experiment [14] is TK-10 renal.
Experiment [15] concerns ACHN renal.
Experiment [16] relates to CAKI-1 renal.
Experiment [17] has as its system CCRF-CEM leukemia.
Experiment [18] has as its system MOLT-4 leukemia.
Experiment [19] concerns A498 renal.
Experiment [20] relates to LOX IMVI melanoma.

Each structure is given as a SMILES string. Compounds without any hit were thinned out: in the full panel of roughly 83,000, 20% have a hit.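 Treatment: one concentration, 48 hours, 96-well format. Scoring: percent growth, with anything below 10 considered active.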 Values without a mark were called inactive. The source made the active and inactive calls.

As for `N#Cc1c(NC(=O)NCc2ccccc2)sc2c1CCCC2`, the growth is 20.3% in [1]; 12.8% in experiment [2]; 27% in [3]; 34.1% in [4]; 26.1% in experiment [5]; 26.9% in experiment [6]. The growth in experiment [7] is 13.3%; in experiment [8] it was 39.3%; in experiment [9], 64.9%; in [10] it was 45.6%; in experiment [11] it was 57.8%; in [12], 35.3%. Also, the growth was 47.2% in experiment [13]; 49.1% in [14]; 46.2% in [15]; 38.1% in experiment [16]; 16.6% in experiment [17]; 17.7% in experiment [18].
With `N#Cc1c(-c2cccc([N+](=O)[O-])c2)nc(SCC(=O)c2ccc(Cl)cc2)[nH]c1=O`, the growth was 103% in experiment [1]; 105% in [2]; 72.2% in experiment [3]; 92.8% in experiment [4]; 97.3% in experiment [5]; 100% in [6]. Besides, the growth is 106% in experiment [7]; 93.6% in experiment [8]; 107% in [9]; 110% in experiment [10]; 99.8% in experiment [11]; 96.9% in experiment [12]. The growth in experiment [13] is 80.6%; in [14], 102%; in experiment [15], 103%; in [16] it was 88.8%; in experiment [19], 92.3%; in experiment [17] it was 2.87% (active).
In the case of `O=S(=O)(NCCNc1nccc(-c2c(-c3cccc(O)c3)nc3occn23)n1)c1ccccc1`, the growth in [1] is 103%; in experiment [2], 38.1%; in experiment [3] it was 87.8%; in experiment [4], 94.8%; in experiment [5], 95.4%; in [6], 85.3%. Moreover, the growth in [7] was 33.7%; in experiment [8], 8.22% (active); in experiment [9], 34.1%; in experiment [10], 61.3%; in [11], 109%; in experiment [12], 72.7%. In addition, the growth in experiment [13] was 101%; in [14], 130%; in experiment [15] it was 82.1%; in experiment [16], 78.3%; in experiment [17], 80.9%; in experiment [18] it was 94.2%.
Take `COc1cc(/C=C\c2cc(OC)c(OC)c(OC)c2)cc(NC(=O)/C=C/c2cc(OC)c(OC)c(OC)c2)c1OC`: the growth is 34.6% in experiment [1]; 32% in experiment [2]; 51.8% in experiment [3]; 72% in experiment [4]; 71% in experiment [5]; 29.3% in [6]. For the same compound, the growth is -45.3% (active) in [7]; 29.7% in experiment [8]; 47.6% in experiment [9]; 47% in experiment [10]; 47.6% in [11]; 66.9% in experiment [12]. Besides, the growth is 24.9% in experiment [13]; 71.3% in experiment [14]; 52.7% in experiment [15]; 22.7% in [16]; 41.5% in [19]; 25.8% in [17]. The growth in experiment [18] was 30.9%.
Regarding `N#CC1=C(N)Oc2c(ccc3ccccc23)C1c1ccccc1Cl` (stereo not given), the growth in experiment [1] was 10.7%; in experiment [2], 70%; in experiment [3] it was 13.3%; in [4], 32.9%; in experiment [5], 12.4%; in [6] it was 20%. The growth is 9.89% (active) in experiment [7]; 26.6% in [8]; 50.5% in experiment [9]; 55.9% in experiment [10]; 65.3% in experiment [11]; 22.2% in experiment [12]. Further, the growth was 43.2% in [13]; 6.11% (active) in [14]; 34% in experiment [15]; 27.4% in [16]; -10.3% (active) in experiment [19]; 29.6% in [17].
Take `COc1cc(/C=C2\COc3ccc(-c4ccccc4)cc3C2=O)cc(OC)c1`: the growth in experiment [1] was 61.3%; in [2] it was 60.7%; in experiment [3], 51.8%; in experiment [4], 98.9%; in experiment [5], 75.8%; in experiment [6], 57.9%. In addition, the growth is 86.3% in experiment [7]; 75.9% in experiment [8]; 97.7% in [9]; 83.9% in experiment [10]; 102% in experiment [11]; 80.5% in experiment [12]. The growth was 77.1% in experiment [13]; 103% in experiment [14]; 88.7% in experiment [15]; 71.6% in experiment [16]; 95.5% in experiment [19]; 20.3% in experiment [17]. In addition, the growth in experiment [18] is 30.7%.
`Cc1c2cc[nH]c(=O)c2c(C)c2c1[nH]c1cc(OCCN3CCN(C)CC3)ccc12`: the growth was 10.1% in experiment [1]; -7.17% (active) in experiment [2]; 7.53% (active) in experiment [3]; 12.9% in experiment [4]; 17% in experiment [5]; 7.38% (active) in [6]. Besides, the growth was 11.9% in experiment [7]; 5.81% (active) in experiment [8]; -62.3% (active) in experiment [20]; -13.1% (active) in [10]; -2.81% (active) in [11]; 21% in [12]. The growth is 27.5% in experiment [14]; -17.5% (active) in experiment [15]; 43.7% in [16]; -29.1% (active) in [19]; 13.9% in experiment [17].
Take `CCCNC(=O)Oc1ccc(/C(=C(\C)c2ccccc2)c2ccc(OCCCN(C)C)cc2)cc1`: the growth is 38.7% in experiment [1]; 5.5% (active) in experiment [2]; 86.2% in experiment [3]; 84.9% in experiment [4]; 68.8% in [5]; 71.7% in experiment [6]. In addition, the growth was 86.2% in experiment [7]; 54.2% in [8]; 75.6% in experiment [20]; 92.6% in experiment [10]; 80.1% in experiment [11]; 77.4% in experiment [12]. The growth in [13] is 50%; in experiment [14], 84.8%; in experiment [15], 93.3%; in [16], 83.4%; in experiment [17], 75.7%; in experiment [18], 66.5%.

The values above are taken from PubChem BioAssay (NCI).
